What was measured:
Assay in all cases: log2 ratio of Biotin-Ahx-Ub-VS probe labelling (fragment/DMSO); higher = less target engagement (more negative = stronger competition), active = hit call of the paper (q ≤ 0.05, log2 ratio ≤ -1)
Conditions in all cases: compound concentration: 200 uM; treatment time: 3 h
USP42 = target: T1, USP42 (UniProt Q9H9J4)
T1 sequence (whole entry): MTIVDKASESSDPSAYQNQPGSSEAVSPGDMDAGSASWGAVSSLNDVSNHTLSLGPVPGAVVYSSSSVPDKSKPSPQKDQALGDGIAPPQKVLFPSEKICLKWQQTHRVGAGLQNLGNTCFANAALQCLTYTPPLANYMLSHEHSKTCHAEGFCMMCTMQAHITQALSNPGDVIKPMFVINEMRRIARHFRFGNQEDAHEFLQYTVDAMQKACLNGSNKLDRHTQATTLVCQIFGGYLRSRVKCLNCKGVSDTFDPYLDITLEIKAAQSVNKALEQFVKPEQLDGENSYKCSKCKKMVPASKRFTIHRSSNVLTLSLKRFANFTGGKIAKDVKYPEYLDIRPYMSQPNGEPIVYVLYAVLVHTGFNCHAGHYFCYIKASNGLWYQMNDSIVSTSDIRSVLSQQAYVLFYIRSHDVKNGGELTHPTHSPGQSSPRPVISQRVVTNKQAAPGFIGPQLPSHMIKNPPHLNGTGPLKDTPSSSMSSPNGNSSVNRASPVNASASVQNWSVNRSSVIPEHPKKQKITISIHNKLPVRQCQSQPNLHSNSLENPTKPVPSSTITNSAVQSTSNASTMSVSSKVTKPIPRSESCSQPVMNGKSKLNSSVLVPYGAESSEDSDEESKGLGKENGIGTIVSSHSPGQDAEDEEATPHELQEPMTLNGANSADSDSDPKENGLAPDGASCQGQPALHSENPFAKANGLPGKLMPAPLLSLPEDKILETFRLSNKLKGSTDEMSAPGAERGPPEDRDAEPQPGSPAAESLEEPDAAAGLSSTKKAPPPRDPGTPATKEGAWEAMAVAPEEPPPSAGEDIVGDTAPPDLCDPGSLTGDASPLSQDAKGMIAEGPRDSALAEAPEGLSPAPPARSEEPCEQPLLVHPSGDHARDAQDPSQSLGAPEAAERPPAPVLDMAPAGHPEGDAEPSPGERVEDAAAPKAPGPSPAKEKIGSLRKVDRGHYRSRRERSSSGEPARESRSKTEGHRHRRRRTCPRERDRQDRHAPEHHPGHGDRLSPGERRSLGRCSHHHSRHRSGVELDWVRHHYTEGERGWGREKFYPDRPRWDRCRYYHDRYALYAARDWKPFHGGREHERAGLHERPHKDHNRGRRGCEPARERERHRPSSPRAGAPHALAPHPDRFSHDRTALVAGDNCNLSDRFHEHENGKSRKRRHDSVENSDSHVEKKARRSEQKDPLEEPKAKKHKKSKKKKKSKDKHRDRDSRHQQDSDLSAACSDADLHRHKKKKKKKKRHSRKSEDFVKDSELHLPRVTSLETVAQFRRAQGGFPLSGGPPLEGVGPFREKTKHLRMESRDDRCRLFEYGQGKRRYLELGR
Summary of the method: (§1)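 Each value is an average log2 ratio of fragment to vehicle, tested by unpaired t-test. The underlying Spectronaut label-free quantities were global-median-normalised, and only proteins with ≥2 unique peptides were included. Triplicate HEK293T lysate samples (495 µg) were exposed to fragment at 200 µM or vehicle for 3 h, then to Biotin-Ahx-Ub-VS at 0.5 µM final for 1 h, before NeutrAvidin enrichment of labelled DUBs, LysC and trypsin digestion, and diaPASEF LC-MS/MS.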

USP46 = USP46 (UniProt P62068)
Summary of the method: as §1

USP47 = target: T2, USP47 (UniProt Q96K76)
T2 sequence (whole entry): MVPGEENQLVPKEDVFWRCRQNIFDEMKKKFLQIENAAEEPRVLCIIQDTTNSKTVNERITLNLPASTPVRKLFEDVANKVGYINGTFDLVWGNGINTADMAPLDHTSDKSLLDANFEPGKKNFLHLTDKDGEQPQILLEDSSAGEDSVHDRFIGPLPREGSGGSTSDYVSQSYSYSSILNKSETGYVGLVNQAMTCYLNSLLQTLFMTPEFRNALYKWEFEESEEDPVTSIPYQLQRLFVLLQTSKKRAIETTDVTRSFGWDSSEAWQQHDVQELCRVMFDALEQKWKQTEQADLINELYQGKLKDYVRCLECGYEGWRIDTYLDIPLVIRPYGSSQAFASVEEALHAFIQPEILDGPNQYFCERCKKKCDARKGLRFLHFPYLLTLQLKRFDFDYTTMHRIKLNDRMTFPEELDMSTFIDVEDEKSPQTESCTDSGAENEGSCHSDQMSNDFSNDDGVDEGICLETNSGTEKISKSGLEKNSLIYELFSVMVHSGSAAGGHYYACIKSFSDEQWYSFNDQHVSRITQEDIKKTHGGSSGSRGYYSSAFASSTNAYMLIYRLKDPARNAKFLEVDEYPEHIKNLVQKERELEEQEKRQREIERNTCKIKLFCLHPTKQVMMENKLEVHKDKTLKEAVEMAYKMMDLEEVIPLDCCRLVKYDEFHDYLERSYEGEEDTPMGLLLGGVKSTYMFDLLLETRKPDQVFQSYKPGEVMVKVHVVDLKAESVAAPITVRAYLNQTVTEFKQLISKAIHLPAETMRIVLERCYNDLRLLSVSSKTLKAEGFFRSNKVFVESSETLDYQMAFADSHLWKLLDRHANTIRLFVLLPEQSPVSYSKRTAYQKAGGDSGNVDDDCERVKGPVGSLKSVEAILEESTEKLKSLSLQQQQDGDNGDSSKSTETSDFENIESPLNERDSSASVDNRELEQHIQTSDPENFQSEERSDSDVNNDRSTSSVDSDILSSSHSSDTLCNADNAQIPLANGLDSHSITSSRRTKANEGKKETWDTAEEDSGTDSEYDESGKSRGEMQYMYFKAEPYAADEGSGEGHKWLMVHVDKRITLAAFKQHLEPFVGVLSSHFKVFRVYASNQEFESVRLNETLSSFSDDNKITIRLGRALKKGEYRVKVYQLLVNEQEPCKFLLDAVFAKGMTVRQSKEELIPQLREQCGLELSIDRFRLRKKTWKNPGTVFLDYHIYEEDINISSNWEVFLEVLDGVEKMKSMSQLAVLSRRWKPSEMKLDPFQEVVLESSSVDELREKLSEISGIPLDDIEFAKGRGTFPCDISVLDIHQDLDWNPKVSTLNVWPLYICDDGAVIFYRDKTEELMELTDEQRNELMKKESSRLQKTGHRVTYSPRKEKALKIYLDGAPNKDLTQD
Summary of the method: as §1

USP48 = target: T3, USP48 (UniProt Q86UV5)
T3 sequence (whole entry): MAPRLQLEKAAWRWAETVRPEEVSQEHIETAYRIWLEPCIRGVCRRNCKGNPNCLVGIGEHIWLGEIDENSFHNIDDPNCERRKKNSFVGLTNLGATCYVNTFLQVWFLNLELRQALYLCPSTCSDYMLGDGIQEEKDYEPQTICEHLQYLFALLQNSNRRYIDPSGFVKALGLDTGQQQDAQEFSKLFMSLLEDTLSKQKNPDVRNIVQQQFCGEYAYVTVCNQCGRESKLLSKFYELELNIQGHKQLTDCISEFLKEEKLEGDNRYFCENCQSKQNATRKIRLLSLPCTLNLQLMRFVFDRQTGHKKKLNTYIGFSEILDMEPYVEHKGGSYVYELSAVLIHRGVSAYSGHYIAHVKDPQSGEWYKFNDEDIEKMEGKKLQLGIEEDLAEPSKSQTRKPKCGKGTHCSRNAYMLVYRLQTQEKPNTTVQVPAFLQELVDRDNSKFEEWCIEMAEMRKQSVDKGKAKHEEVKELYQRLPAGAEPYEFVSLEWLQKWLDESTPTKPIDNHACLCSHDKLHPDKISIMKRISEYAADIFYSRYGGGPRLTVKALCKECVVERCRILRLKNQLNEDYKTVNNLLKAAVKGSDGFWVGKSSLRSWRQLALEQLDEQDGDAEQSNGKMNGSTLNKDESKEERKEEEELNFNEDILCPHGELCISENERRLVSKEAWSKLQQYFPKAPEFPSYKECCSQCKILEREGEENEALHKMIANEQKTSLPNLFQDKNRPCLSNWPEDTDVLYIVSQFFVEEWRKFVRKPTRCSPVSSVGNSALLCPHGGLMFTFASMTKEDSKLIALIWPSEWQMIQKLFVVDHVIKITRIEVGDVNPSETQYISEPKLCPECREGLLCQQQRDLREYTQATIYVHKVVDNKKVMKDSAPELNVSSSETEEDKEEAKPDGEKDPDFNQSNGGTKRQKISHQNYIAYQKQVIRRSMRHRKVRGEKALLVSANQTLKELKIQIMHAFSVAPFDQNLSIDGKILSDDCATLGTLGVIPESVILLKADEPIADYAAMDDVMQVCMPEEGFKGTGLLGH
Summary of the method: as §1

USP5 = target: T4, USP5 (UniProt P45974)
T4 sequence (whole entry): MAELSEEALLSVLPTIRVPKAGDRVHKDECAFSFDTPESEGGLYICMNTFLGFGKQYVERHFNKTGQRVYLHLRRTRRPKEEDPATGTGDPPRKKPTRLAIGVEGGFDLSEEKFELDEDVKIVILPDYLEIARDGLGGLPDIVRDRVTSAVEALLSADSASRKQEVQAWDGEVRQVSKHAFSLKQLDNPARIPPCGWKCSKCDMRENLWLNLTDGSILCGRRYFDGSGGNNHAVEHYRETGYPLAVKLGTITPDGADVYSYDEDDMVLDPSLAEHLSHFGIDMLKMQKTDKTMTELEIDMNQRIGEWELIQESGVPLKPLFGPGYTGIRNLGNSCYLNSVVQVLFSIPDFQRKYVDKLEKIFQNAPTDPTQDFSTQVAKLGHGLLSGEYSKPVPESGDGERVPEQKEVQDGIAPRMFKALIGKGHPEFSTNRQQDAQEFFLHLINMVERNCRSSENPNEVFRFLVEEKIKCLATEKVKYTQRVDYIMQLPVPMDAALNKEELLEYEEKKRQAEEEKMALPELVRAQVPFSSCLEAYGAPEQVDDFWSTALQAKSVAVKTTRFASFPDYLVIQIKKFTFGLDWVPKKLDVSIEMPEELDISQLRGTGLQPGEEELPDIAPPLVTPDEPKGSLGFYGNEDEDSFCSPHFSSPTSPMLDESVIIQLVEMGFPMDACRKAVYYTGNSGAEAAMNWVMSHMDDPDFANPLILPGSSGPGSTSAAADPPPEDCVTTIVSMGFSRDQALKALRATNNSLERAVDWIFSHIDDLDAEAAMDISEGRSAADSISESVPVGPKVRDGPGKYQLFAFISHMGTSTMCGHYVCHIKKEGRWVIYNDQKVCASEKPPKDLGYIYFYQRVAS
Summary of the method: as §1

USP54 = USP54 (UniProt Q70EL1)
Summary of the method: as §1

USP7 = USP7 (UniProt Q93009)
Summary of the method: as §1

USP8 = target: T5, USP8 (UniProt P40818)
T5 sequence (whole entry): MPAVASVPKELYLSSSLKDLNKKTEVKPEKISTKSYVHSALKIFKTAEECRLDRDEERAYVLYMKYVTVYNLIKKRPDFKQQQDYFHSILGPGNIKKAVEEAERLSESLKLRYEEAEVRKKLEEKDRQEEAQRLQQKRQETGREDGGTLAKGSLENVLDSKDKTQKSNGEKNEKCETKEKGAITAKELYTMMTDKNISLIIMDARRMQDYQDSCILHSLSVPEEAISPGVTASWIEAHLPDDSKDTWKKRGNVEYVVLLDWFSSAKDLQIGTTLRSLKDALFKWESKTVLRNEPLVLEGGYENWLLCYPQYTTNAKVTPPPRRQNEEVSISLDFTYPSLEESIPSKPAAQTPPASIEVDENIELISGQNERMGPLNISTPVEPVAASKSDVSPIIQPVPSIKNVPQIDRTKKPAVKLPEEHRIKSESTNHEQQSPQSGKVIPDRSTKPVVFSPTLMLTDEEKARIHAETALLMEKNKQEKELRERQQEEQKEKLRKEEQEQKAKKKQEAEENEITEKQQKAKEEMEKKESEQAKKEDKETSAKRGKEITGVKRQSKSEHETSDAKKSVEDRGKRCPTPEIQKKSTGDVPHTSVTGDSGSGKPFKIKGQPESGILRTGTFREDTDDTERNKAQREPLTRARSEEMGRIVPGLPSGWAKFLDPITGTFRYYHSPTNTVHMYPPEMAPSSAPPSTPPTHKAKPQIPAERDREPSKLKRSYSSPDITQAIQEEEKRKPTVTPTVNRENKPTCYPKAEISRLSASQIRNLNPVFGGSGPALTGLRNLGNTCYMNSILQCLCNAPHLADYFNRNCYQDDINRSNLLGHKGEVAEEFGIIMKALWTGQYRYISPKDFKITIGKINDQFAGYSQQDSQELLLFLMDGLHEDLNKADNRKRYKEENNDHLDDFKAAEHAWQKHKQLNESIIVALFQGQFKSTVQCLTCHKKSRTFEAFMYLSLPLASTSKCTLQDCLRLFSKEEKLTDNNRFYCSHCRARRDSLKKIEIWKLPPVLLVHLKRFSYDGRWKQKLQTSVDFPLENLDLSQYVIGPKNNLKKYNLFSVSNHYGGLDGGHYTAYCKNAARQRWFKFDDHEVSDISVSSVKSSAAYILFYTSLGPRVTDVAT
Summary of the method: as §1

USP9X = USP9X (UniProt Q93008)
Summary of the method: as §1

UniProt O00487 = target: UniProt O00487
Summary of the method: as §1

Measured: log2 ratio of Biotin-Ahx-Ub-VS probe labelling

Sequence of UniProt O00487 (O00487 whole entry): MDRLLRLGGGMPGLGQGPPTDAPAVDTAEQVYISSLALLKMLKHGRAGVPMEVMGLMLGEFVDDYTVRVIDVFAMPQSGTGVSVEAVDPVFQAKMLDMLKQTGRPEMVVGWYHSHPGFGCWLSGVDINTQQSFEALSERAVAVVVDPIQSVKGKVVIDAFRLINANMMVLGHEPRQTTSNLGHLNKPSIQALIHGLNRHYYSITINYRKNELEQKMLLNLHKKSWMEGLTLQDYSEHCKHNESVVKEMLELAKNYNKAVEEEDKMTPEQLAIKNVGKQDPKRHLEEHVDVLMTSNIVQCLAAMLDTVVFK
Sequence of USP9X (Q93008 whole entry): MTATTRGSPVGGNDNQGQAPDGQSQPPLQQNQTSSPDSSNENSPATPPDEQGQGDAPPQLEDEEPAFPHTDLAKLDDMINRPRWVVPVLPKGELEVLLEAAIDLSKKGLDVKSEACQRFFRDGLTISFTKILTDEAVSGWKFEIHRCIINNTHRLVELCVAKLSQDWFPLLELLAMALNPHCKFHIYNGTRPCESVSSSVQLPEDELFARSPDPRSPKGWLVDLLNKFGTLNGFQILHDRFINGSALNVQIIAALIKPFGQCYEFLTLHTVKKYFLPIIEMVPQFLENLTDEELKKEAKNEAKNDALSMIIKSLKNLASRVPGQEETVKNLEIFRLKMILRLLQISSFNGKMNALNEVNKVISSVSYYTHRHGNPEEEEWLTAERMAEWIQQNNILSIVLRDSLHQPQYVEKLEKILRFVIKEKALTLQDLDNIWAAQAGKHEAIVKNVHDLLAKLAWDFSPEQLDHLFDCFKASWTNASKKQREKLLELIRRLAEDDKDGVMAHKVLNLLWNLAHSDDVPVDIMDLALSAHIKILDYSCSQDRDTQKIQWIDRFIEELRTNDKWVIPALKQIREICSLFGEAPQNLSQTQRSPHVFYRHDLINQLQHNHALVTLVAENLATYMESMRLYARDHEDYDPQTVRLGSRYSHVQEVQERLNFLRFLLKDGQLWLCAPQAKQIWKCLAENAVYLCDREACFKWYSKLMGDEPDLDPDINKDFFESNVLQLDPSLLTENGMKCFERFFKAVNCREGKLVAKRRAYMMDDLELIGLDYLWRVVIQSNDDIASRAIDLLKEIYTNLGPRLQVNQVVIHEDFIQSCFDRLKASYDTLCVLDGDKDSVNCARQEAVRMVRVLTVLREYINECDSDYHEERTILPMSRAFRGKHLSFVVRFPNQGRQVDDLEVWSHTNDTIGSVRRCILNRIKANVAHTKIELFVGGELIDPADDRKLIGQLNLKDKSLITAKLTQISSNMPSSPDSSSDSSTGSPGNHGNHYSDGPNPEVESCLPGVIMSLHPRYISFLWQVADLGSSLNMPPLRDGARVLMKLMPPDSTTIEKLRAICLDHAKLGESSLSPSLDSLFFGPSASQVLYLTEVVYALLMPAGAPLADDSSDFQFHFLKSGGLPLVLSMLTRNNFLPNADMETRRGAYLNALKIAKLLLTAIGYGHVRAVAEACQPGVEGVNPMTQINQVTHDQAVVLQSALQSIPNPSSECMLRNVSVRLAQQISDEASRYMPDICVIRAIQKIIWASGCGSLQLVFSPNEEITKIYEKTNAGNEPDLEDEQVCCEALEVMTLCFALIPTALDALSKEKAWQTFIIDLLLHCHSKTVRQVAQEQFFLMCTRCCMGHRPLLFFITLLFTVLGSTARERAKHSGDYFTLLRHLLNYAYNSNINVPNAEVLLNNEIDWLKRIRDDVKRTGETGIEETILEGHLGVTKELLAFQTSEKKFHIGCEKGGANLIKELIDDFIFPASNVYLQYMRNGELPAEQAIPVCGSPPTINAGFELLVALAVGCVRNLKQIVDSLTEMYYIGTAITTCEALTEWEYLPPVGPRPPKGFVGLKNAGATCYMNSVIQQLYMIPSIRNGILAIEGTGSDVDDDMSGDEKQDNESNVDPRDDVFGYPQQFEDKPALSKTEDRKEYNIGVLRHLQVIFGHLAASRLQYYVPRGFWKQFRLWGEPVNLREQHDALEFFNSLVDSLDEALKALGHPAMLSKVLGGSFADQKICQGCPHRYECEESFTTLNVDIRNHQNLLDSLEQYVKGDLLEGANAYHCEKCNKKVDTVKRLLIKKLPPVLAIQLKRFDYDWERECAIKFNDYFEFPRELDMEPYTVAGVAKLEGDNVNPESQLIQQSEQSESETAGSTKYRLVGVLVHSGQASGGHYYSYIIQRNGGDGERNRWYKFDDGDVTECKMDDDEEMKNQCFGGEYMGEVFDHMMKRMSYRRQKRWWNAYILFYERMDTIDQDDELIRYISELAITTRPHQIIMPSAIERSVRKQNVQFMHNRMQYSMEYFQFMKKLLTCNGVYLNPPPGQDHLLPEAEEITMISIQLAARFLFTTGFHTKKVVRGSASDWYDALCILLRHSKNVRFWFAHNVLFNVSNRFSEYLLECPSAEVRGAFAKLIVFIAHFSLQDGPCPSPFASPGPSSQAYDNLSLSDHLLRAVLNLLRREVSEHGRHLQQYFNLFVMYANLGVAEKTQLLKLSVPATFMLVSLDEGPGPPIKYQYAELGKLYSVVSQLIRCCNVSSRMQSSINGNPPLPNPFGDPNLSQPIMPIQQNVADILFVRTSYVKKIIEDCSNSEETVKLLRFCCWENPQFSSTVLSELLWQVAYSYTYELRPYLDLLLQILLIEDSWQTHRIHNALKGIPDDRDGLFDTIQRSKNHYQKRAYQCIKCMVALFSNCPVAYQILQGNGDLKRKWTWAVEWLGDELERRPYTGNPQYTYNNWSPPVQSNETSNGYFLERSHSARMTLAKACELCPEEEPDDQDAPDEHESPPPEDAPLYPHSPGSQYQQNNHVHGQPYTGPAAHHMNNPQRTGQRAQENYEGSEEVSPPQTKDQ
Sequence of USP7 (Q93009 whole entry, looked up): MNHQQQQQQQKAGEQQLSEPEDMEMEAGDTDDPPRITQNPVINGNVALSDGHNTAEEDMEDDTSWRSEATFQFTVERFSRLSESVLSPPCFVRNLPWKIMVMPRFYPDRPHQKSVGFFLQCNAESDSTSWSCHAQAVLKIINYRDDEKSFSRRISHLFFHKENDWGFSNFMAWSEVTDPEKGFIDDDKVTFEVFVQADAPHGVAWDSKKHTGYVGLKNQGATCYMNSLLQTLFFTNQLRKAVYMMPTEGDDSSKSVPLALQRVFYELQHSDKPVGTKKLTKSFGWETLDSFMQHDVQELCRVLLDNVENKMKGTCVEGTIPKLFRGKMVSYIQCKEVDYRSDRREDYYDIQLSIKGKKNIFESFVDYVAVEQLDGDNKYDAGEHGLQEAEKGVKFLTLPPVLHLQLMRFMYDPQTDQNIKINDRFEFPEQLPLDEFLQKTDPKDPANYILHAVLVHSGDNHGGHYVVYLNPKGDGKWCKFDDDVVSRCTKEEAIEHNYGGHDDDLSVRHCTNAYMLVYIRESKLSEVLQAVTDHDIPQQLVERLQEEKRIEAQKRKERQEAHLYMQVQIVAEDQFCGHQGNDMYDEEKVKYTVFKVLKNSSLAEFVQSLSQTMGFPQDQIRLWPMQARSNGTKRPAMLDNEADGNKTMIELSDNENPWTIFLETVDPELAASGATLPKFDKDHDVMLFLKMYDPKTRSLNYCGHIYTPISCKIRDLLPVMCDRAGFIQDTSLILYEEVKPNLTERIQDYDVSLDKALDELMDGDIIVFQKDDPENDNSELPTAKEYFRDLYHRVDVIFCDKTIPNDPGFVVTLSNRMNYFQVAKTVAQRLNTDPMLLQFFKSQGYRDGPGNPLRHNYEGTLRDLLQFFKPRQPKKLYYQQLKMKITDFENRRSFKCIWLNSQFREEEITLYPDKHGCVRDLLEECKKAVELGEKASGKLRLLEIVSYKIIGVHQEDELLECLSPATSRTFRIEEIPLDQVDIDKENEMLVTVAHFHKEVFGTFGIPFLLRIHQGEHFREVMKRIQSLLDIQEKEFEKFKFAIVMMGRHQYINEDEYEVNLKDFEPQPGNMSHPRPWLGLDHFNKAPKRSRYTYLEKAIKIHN
Sequence of USP46 (P62068 whole entry): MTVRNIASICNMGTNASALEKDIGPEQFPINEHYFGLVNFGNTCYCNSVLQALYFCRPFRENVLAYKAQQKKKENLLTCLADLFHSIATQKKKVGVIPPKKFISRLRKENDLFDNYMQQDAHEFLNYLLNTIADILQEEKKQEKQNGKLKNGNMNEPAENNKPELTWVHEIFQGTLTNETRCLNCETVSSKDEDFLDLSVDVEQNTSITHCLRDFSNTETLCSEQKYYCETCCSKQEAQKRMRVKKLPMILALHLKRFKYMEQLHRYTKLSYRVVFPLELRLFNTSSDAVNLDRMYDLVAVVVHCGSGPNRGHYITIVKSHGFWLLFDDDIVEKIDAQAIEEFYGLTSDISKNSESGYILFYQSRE

O=C(CCl)Nc1ccc(N2CCCC2=O)cc1
inactive: USP42 -0.131 | USP46 0.132 | USP47 0.214 | USP48 -0.192 | USP5 -0.0866 | USP54 0.313 | USP7 -0.0242 | USP8 0.198 | USP9X 0.00968 | UniProt O00487 -0.0936

COc1ccc(CN(C)C(=O)CCl)cc1
inactive: USP42 0.294 | USP46 -0.0887 | USP47 -0.0389 | USP48 -0.604 | USP5 0.404 | USP54 0.256 | USP7 -0.907 | USP8 -0.448 | USP9X -0.178 | UniProt O00487 -0.0169

O=C(CCl)NCCc1ccc(F)cc1
inactive: USP42 0.0996 | USP46 0.235 | USP47 -0.0571 | USP48 -0.229 | USP5 0.066 | USP54 0.699 | USP7 -0.0342 | USP8 -0.0379 | USP9X -0.0191 | UniProt O00487 0.113

CC1(NC(=O)CCl)CCS(=O)(=O)C1 (stereo not given)
inactive: USP42 0.324 | USP46 -0.538 | USP47 -0.0229 | USP48 -0.544 | USP5 -0.73 | USP54 1.09 | USP7 -0.793 | USP8 -0.788 | USP9X -0.847 | UniProt O00487 -0.00664
